Measurements published in PubChem BioAssay AID1259418 (Broad Institute, 2018).
The campaign covered roughly 3,400 compounds. About 840 (25%) were called active. Another 11% or so got no clear call; they are omitted.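 The calls were made as follows: active = fitted half-maximal concentration of signal decrease at or below twice the sample's top tested concentration; inconclusive = flat curve between -70 and -30 percent, or poor fit; inactive = flat within 30 percent, signal rise, or potency above limit.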 These entries were drawn from the full list. Potency and affinity values are given separately.

assay: inhibitors of Toxoplasma growth in IFN-γ-primed HeLa – cell-based, ME49Luc, luciferase, 72 h, dose response (AID 1259418); settings: T. gondii ME49Luc in IFN-y HeLa, stronger effect = lower value, -100% = high-dose IFN-γ control wells; at 19.5 µM unless noted

SMILES | max activity
COc1ccc(CC(=O)N2CCC3(CC2)Nc2ccc(C)c(C)c2-n2cccc23)cc1 | 9.26% [at 0.68 µM] (inactive)
COc1ccccc1NC(=O)N1CCc2nc(-c3ccc(C)cc3)sc2C1 | 44.9% (inactive)
Cc1ccccc1-c1nc(CN2CCN(C(=O)Nc3ccc(Cl)cc3)CC2)c(C)o1 | -10.3% [at 0.35 µM] (inactive)
Cc1nc(N2CCCC2)nc2c1CCN(C(=O)c1ccoc1C)CC2 | -9.94% [at 0.3 µM] (inactive)
CN(C)c1nc(N2CCOCC2)nc2c1CN(Cc1cccs1)CC2 | 13.4% [at 5 µM] (inactive)
CCOc1ccc(-c2nc3c(s2)CN(C(=O)Nc2cc(C)ccc2OC)CC3)cc1 | 14.6% (inactive)
COc1ccc(OCC(=O)N2CCC(C(=O)NCCc3csc(-c4ccccc4)n3)CC2)cc1 | 12.9% (inactive)
COc1ccc(-c2nc3c(s2)CN(S(=O)(=O)c2ccc(NC(C)=O)cc2)CC3)cc1 | 17.2% [at 10 µM] (inactive)
CCCCCNC(=O)CCC1Nc2c3ccccc3nc(=S)n2C1=O (stereo not given) | 12.1% [at 5 µM] (inactive)
CCOc1ccccc1C(=O)N1CCC(C(=O)NCCc2csc(-c3ccccc3)n2)CC1 | -11.4% [at 5 µM] (inactive)
O=C(NCCc1csc(-c2ccccc2)n1)C1CCN(C(=O)c2ccc(F)c(F)c2)CC1 | 18% [at 5 µM] (inactive)
O=C(NCCc1csc(-c2ccccc2)n1)[C@H]1CCCN1C(=O)c1ccccc1Br | -16.7% [at 0.16 µM] (inactive)
Cc1ccccc1C(=O)N1CCC(C(=O)NCCc2csc(-c3ccccc3)n2)CC1 | 23.4% [at 1.35 µM] (inactive)
Cc1nc(CCNC(=O)C2CCN(C(=O)c3ccccc3Cl)CC2)cs1 | -5.21% [at 1.35 µM] (inactive)
O=C(NCCc1csc(-c2ccccc2)n1)C1CCN(C(=O)c2cccc(Cl)c2)CC1 | 7.04% [at 0.68 µM] (inactive)
O=C(Nc1ccc(-c2nc(-c3ccccc3)co2)cc1)Nc1cccc(Br)c1 | 8.78% [at 10 µM] (inactive)
Fc1ccc(CSc2nc(Nc3ccc(F)c(F)c3)c3ccccc3n2)cc1 | 9.75% [at 1.35 µM] (inactive)
Fc1ccc(Nc2nc(SCc3cccc(Cl)c3)nc3ccccc23)cc1 | -13.6% [at 1.35 µM] (inactive)
COc1cc(Nc2nc(SCc3ccc(Cl)cc3)nc3ccccc23)cc(OC)c1 | 21% [at 5 µM] (inactive)
COc1ccc(CNc2nc(SCc3ccc(F)cc3)nc3ccccc23)cc1 | 10.3% (inactive)
Fc1ccc(Nc2nc(SCc3ccccc3Cl)nc3ccccc23)cc1 | 17.7% [at 0.68 µM] (inactive)
CCOC(=O)CSc1nc(Nc2ccc(F)c(F)c2)c2ccccc2n1 | -35.1% [at 0.35 µM] (inactive)
COc1ccc(-c2noc(C3CCCN3C(=O)c3sc(C)nc3C)n2)cc1 (stereo not given) | 11.1% [at 0.35 µM] (inactive)
COc1ccc(CNC(=O)CCC2N=C3c4ccccc4N=C(SCc4cc(=O)n5ccccc5n4)N3C2=O)cc1 (stereo not given) | 14.6% [at 1.35 µM] (inactive)
Cc1csc(-c2csc(S(=O)(=O)N3CCC(Cc4ccccc4)CC3)c2)n1 | -14% [at 0.35 µM] (inactive)

SMILES | max activity
O=C(CCC1Nc2c3ccccc3nc(=S)n2C1=O)NCc1ccc(F)cc1 (stereo not given) | 21.3% (inactive)
Cc1cccc(-c2nc(CSc3nc4c(c(=O)[nH]3)CN(Cc3ccc(F)cc3)CC4)c(C)o2)c1 | 16.6% [at 0.16 µM] (inactive)
CSc1ccc(-c2noc(-c3nnn(Cc4nc(-c5ccccc5)oc4C)c3C)n2)cc1 | 13.9% (inactive)
COc1ccc(S(=O)(=O)Nc2ccc(-c3nc(-c4ccc(C)c(C)c4)co3)cc2)cc1 | 54.5% [at 10 µM] (inactive)
CCn1nnc2c(NCCn3ccc4ccccc43)ncnc21 | -27.3% (inactive)
Cc1nc(-c2cc(S(=O)(=O)N3CCC(C)CC3)c(C)s2)sc1C | -8.09% [at 0.68 µM] (inactive)
Cc1nc(-c2cc(S(=O)(=O)NCCN3CCC(C)CC3)c(C)s2)sc1C | 16.1% [at 0.35 µM] (inactive)
COc1ccc(NC(=O)Nc2ccc(-c3nc(-c4ccc(C)cc4)co3)cc2)cc1OC | -10.2% [at 1.35 µM] (inactive)
COc1ccc(CC(=O)N2CCC3(CC2)Nc2cc(F)ccc2-n2cccc23)cc1 | 9.99% [at 0.16 µM] (inactive)
Cc1ccc(-c2coc(-c3ccc(NS(=O)(=O)c4ccc(Br)cc4)cc3)n2)cc1C | 22% [at 0.68 µM] (inactive)
CN1C(=O)c2cc(NC(=O)Cc3cccs3)ccc2OC[C@@H]2O[C@H](CC(=O)N[C@@H]3CCN(Cc4ccccc4)C3)CC[C@@H]21 | 12.6% [at 0.6 µM] (inactive)
CN1C(=O)c2cc(NC(=O)Cc3cccs3)ccc2OC[C@@H]2O[C@H](CC(=O)N[C@H]3CCN(Cc4ccccc4)C3)CC[C@@H]21 | 21.7% (inactive)
Cc1ccc(-c2coc(-c3ccc(NC(=O)Nc4ccccc4)cc3)n2)c(C)c1 | 15.7% [at 0.16 µM] (inactive)
Cc1ccc(N2CCN(C(=O)c3ccc(-c4csc(C5CC5)n4)cc3)CC2)c(C)c1 | 4.42% (inactive)
COc1cc(NC(=O)Nc2ccc(-c3nc(-c4ccccc4)co3)cc2)cc(OC)c1 | 11.5% [at 0.16 µM] (inactive)
COc1cccc(-c2nc3c(s2)CN(C(=O)Nc2ccc(OC)c(OC)c2)CC3)c1 | 7.26% (inactive)
Cc1ccc(-c2nc3c(s2)CN(C(=O)Nc2ccccc2C)CC3)cc1 | 18.7% (inactive)
COc1ccc(-c2nc3c(s2)CN(C(=O)Nc2ccc(C)cc2C)CC3)cc1 | 24.8% (inactive)
Cc1ccc(-c2nc3c(s2)CN(C(=O)Nc2cccc(C)c2)CC3)cc1 | 26.8% [at 10 µM] (inactive)
COc1ccc(-c2nc3c(s2)CN(C(=O)Nc2cc(C)cc(C)c2)CC3)cc1 | 17.7% (inactive)
COc1cccc(-c2nc3c(s2)CN(C(=O)Nc2ccc(C)c(C)c2)CC3)c1 | 12.6% [at 2.6 µM] (inactive)
Cc1nc(CCNC(=O)C2CCN(S(=O)(=O)c3ccc(F)c(F)c3)CC2)cs1 | 10.4% [at 5 µM] (inactive)
Cc1ccc2c(c1C)-n1cccc1C1(CCN(C(=O)c3cccc(F)c3)CC1)N2 | -11.1% [at 0.35 µM] (inactive)
O=C(NCc1cccnc1)C1CCN(Cc2cc3ccccc3n2Cc2ccccc2Cl)CC1 | -4.69% [at 1.35 µM] (inactive)
O=C(NCCN1CCCC1)C1CCN(Cc2cc3ccccc3n2Cc2ccccc2Cl)CC1 | 6.81% (inactive)

SMILES | max activity
Cc1ccccc1Cn1c(CN2CCC(C(=O)NCCC(C)N3CCCC3)CC2)cc2ccccc21 (stereo not given) | 15.2% [at 0.16 µM] (inactive)
O=C(Nc1ccc(-c2nc(-c3ccccc3)co2)cc1)Nc1ccccc1F | 103% (inactive)
COc1ccc(Cl)cc1NC(=O)N1CCc2nc(-c3ccccc3)sc2C1 | -14.8% [at 0.35 µM] (inactive)
CN(Cc1ccccn1)C(=O)C1=NOC2(CCN(S(=O)(=O)c3cccc(F)c3)C2)C1 (stereo not given) | 23.5% [at 10 µM] (inactive)
Cc1ccc(-c2coc(-c3ccc(NC(=O)Nc4ccc(F)c(Cl)c4)cc3)n2)cc1 | 49.3% (inactive)
CCc1c(C)sc2c1CCN(Cc1nc(-c3ccc(C(C)C)cc3)oc1C)C2c1ccccc1 (stereo not given) | 9.71% (inactive)
Cc1ccccc1C(=O)Nc1cnc(N2CCC(C(N)=O)(N3CCCCC3)CC2)c(C(=O)O)c1 | -6.96% [at 1.35 µM] (inactive)
CC(C)Cc1ccc(S(=O)(=O)N2CCC3(CC2)NCCN=C3NCc2cccc(F)c2)cc1 | 16.8% [at 10 µM] (inactive)
CCc1ccc(S(=O)(=O)N2CCC3(CC2)NCCN=C3NCc2ccc(Cl)cc2)cc1 | 17.4% [at 10 µM] (inactive)
CCc1ccc(S(=O)(=O)N2CCC3(CC2)NCCN=C3NCc2cc(F)cc(F)c2)cc1 | 16.8% (inactive)
Cc1cnn(C(C)C(=O)N2CCc3[nH]nc(-c4ccc(F)c(F)c4)c3C2)c1 (stereo not given) | 11.2% (inactive)
Cc1ccc(-c2coc(-c3ccc(NC(=O)Nc4ccccc4Cl)cc3)n2)cc1 | 13.9% [at 0.16 µM] (inactive)
COC(=O)C1CCN(S(=O)(=O)c2cc3c4c(c2)CCC(=O)N4CCC3)CC1 | 9.1% [at 1.35 µM] (inactive)
CCOc1ccc(-c2nc3c(s2)CN(S(=O)(=O)c2cc(C)cc(C)c2)CC3)cc1 | -12.1% [at 2.6 µM] (inactive)
COc1ccc(-c2nc(NCc3cccc(Cl)c3)c3ccccc3n2)cc1 | -12% [at 0.35 µM] (inactive)
CCc1c(C)sc2c1CCN(Cc1nc(-c3ccc(Cl)cc3)oc1C)C2c1ccccc1 (stereo not given) | 38.9% [at 10 µM] (inactive)
CCc1ccccc1NC(=O)N1CCc2nc(-c3ccc(C)cc3)sc2C1 | -16.8% (inactive)
Clc1ccc(-c2nc(N3CCN(Cc4ccc5c(c4)OCO5)CC3)c3ccccc3n2)cc1 | 21.6% [at 2.6 µM] (inactive)
O=C(Nc1ccc(Cl)cc1)Nc1ccc(-c2nc(-c3ccccc3)co2)cc1 | -18.8% [at 2.6 µM] (inactive)
Cc1oc(-c2ccccc2)nc1CN(c1ccccc1)S(=O)(=O)c1ccccc1 | 6.75% [at 2.6 µM] (inactive)
COc1ccc(-c2nc(CN(c3ccc(OC)cc3)S(=O)(=O)c3ccccc3)c(C)o2)cc1 | 21.2% [at 5 µM] (inactive)
Cc1oc(-c2ccc(OC(C)C)cc2)nc1CN(c1ccccc1)S(=O)(=O)c1ccccc1 | 5.29% (inactive)
COc1ccc(N(Cc2nc(-c3ccc(C)cc3)oc2C)S(=O)(=O)c2ccc(OC)cc2)cc1 | 6.72% [at 1.35 µM] (inactive)
COc1ccc(-c2nc(CN(c3ccc(OC)cc3)S(=O)(=O)c3ccc(OC)cc3)c(C)o2)cc1 | 16.7% [at 5 µM] (inactive)
COc1ccc(-c2nc(CN(c3ccc(OC)cc3)S(=O)(=O)c3ccc(C)cc3)c(C)o2)cc1 | -10.7% [at 0.16 µM] (inactive)
